The source made the active and inactive calls.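 How the source made its calls, unless noted: active means fluorescence slope after compound addition differing from the mean of all screened samples at 99.7% confidence, in either direction; inactive means the rest.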
Assays:
[1] = inhibitors of TNFa-induced NFkB p65 translocation, primary screen, imaging, HUVEC, MLSMR starter and 10KST1 sets (AID 438;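 active means inhibition above 20% together with a positive visual image hit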;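 further: compound added about 3h40 before a 20 min TNFalpha stimulation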;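 on inhibition: signal is the nuclear over cytoplasmic p65 intensity ratio per well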); settings: HUVEC TNFa-induced p65 nuclear translocation; cell count: measured here: nuclei count (cytotoxicity indicator), at 2.08 µM; inhibition: at 2 µM, stronger effect = higher value, 0% TNFa-plus-vehicle, 100% no-TNFa wells
[2] = reduction of polyQ htt aggregates in cells – imaging, exon1htt(103Q)mCFP cells, high-content imaging, primary screen (AID 483;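 active means visual image review flags a hit and inhibition of aggregation exceeds 20%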;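 further: compound exposure lasted 3 days before fixation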;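 on nuclei count: percent of the per-plate median nuclei count of sample wells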); settings: exon1htt(103Q)mCFP cell line, aggregate imaging, at 2 µM; inhibition of aggregation: stronger effect = higher value; nuclei count: measured here: cell count, toxicity
[3] = endothelial E-selectin expression blockers – imaging, HUVEC, immunofluorescence, MLSMR starter and 10KST1 sets, primary screen (AID 487;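 active means visually confirmed hit in the image check and inhibition above 20%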;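 on inhibition: signal is fraction of cell area covered by stained E-selectin grains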;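 on nuclei count: 100% = median nuclei count of all wells on the same plate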); settings: HUVEC TNFalpha-induced E-selectin immunofluorescence imaging, at 2 µM; inhibition: stronger effect = higher value; nuclei count: measured here: cell number, toxicity
[4] = target: Voltage-gated potassium channel subunit beta-2 (Rattus norvegicus) (UniProt P62483); assay: inhibitors of rat Kvbeta2 reductase activity – biochemical, NADPH fluorescence, primary screen (AID 622;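 active means fluorescence slope higher than the sample average by over 3 SD, cut at about -0.22 in these data, passing the limit was not always enough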;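 further: slope of raw intensity against log time taken from 70 to 1610 s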); settings: recombinant KvBeta, 4-cyanobenzaldehyde reduction, at 10 µM, stronger effect = higher value
[5] = target: Voltage-gated potassium channel subunit beta-2 (Rattus norvegicus) (UniProt P62483); assay: enhancers of rat Kvbeta2 NADPH turnover – biochemical, NADPH fluorescence, primary screen (AID 623;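 active means NADPH fluorescence slope more negative than the mean of all samples by about 3 SD, 99.7% confidence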;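 further: fluorescence intensity change per second fitted from 20 to 320 s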); settings: Recombinant KvBeta, NADPH fluorescence decrease slope, 10 min; at 10 µM; stronger effect = lower value
[6] = target: Alpha-2C adrenergic receptor (Homo sapiens) (UniProt P18825); assay: compounds altering alpha2C-coupled GIRK flux – cell-based, HEK293 alpha2C/GIRK1/2, thallium flux, primary screen (AID 624); settings: thallium flux BTC fluorescence, at 10 µM, actives lie on both sides;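 further: slope of fluorescence ratio to pre-addition baseline per second over 15 to 24 s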
[7] = blockers of RIG-like receptor reporter activation – cell-based, Sendai virus stimulus, luciferase, 10K MLSCN set, TLR/RLR signaling modifier project, primary screen (AID 602276;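 active means inhibition at or above 50% at 10 µM; inactive means inhibition below 50%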;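 further: firefly luciferase from ISG56 promoter only with Renilla not read in this screen; 0% = Sendai virus plus DMSO and 100% = medium plus DMSO without virus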); settings: HEK293 RL24 IRF3 luciferase reporter, at 10 µM, stronger effect = higher value
[8] = TLR3 IRF3 reporter activation blockers – cell-based, poly I:C stimulus, luciferase, 10K MLSCN set, primary screen (AID 602277;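 active means inhibition of the reporter signal at or above 50%; inactive means inhibition below 50%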); settings: HEK293-TLR3 RL24 IRF3 luciferase reporter, at 10 µM, stronger effect = higher value

Alpha-2C adrenergic receptor (Homo sapiens), sequence (P18825 whole entry, looked up): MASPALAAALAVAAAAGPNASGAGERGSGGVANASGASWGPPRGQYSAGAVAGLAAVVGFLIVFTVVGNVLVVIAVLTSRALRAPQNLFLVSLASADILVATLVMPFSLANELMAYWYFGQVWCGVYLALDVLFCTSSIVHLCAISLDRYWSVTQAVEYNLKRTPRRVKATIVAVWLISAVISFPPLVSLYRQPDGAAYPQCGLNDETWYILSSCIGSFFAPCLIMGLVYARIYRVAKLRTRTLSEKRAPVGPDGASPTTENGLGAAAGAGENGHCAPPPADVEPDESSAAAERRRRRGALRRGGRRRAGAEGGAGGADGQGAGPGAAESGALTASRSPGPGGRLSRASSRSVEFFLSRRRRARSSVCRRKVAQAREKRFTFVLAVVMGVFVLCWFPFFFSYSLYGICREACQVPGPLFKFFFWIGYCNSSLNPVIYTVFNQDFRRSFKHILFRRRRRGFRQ
Voltage-gated potassium channel subunit beta-2 (Rattus norvegicus), sequence (P62483 whole entry, looked up): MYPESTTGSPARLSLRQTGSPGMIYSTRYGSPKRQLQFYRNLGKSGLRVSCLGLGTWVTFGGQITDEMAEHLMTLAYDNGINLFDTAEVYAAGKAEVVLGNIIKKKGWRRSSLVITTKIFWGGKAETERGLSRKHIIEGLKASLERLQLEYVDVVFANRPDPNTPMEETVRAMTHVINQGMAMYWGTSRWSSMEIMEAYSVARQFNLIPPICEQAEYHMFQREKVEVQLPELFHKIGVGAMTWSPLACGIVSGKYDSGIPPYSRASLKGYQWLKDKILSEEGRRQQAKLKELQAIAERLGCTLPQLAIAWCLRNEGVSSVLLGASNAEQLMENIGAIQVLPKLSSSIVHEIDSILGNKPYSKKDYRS

Compound | cell count [1] | inhibition [1] | inhibition of aggregation [2] | nuclei count [2] [%] | inhibition [3] | nuclei count [3] [%] | fluorescence slope [4] | NADPH fluorescence slope [5] | slope [6] | inhibition [7] | inhibition [8]
COc1ccc(S(=O)(=O)N(CCN2CCOCC2)Cc2cc(OC)ccc2OC)cc1 | 426 | 8.5% (inactive) | -25.8% (inactive) | 102 | -100% (inactive) | 113 | -0.582 (inactive) | -1.5e-06 (inactive) | 0.00508 (inactive) | 17.2% (inactive) | 33.5% (inactive)
O=C(NCC1CCCO1)c1ccc(N2CCCCC2)nc1 (stereo not drawn) | 684 | -11.2% (inactive) | 1.5% (inactive) | 99.7 | -30.2% (inactive) | 107 | -0.314 (inactive) | 2.7e-06 (inactive) | 0.00663 (inactive) | -7.44% (inactive) | -103% (inactive)
CC(=O)Nc1ccc(NC(=O)c2cc(C)nn2-c2ccccc2)cc1 | 687 | -6.1% (inactive) | -15.3% (inactive) | 112 | -36.4% (inactive) | 129 | -0.539 (inactive) | -1.7e-06 (inactive) | 0.00394 (inactive) | -3.81% (inactive) | 0.294% (inactive)
Cc1[nH]c(=O)[nH]c(=O)c1S(=O)(=O)N1CCCC(C(=O)NCc2ccco2)C1 (stereo not drawn) | 377 | -2.8% (inactive) | -4.9% (inactive) | 104 | -48.3% (inactive) | 106 | -0.402 (inactive) | -2.3e-05 (inactive) | 0.00332 (inactive) | -2.81% (inactive) | 24.8% (inactive)
CCOC(=O)c1[nH]c(C)c(C(=O)Nc2ccccc2C)c1C | 619 | 12.1% (inactive) | -101% (inactive) | 7.1 | -15.2% (inactive) | 94.8 | -0.603 (inactive) | -5.4e-05 (inactive) | 0.00703 (inactive) | 27.7% (inactive) | 11.1% (inactive)
O=C(NC1CCCCCC1)c1c(F)c(F)c(F)c(F)c1F | 448 | 1.8% (inactive) | 3.9% (inactive) | 104 | 1.8% (inactive) | 118 | -0.299 (inactive) | -1.4e-05 (inactive) | 0.00585 (inactive) | 1.12% (inactive) | 12.3% (inactive)
O=C1CN(C(=O)COC(=O)C23CC4CC(CC(O)(C4)C2)C3)c2ccccc2N1 | 649 | 1.4% (inactive) | 8% (inactive) | 106 | -44.5% (inactive) | 102 | -0.597 (inactive) | -3.1e-05 (inactive) | 0.00543 (inactive) | 8.83% (inactive) | 27.8% (inactive)
O=S(=O)(Nc1cccnc1)c1ccc2c(c1)OCCO2 | 337 | 10.2% (inactive) | 5.2% (inactive) | 88.2 | 16.8% (inactive) | 92 | -0.393 (inactive) | -4.2e-05 (inactive) | 0.00465 (inactive) | 13.5% (inactive) | 17.6% (inactive)
Cc1cc(C)n2c(SCC(=O)Nc3cc(C)on3)nnc2n1 | 335 | -14.1% (inactive) | 2.1% (inactive) | 71.2 | 3.6% (inactive) | 100 | -0.555 (inactive) | -2.2e-05 (inactive) | 0.00561 (inactive) | 11% (inactive) | 22.4% (inactive)
Cc1ccc2c(c1)-c1c(cnn1CC(=O)Nc1ccccc1N1CCN(C)CC1)CO2 | 521 | -10.8% (inactive) | -22% (inactive) | 66.8 | -3.4% (inactive) | 108 | -0.507 (inactive) | -9e-06 (inactive) | 0.00599 (inactive) | 3.02% (inactive) | 7.29% (inactive)
O=C(Nc1ccc(O)cc1)C1CCCN1S(=O)(=O)c1ccc(F)cc1 (stereo not drawn) | 598 | -2.1% (inactive) | -9.8% (inactive) | 90 | -33.3% (inactive) | 119 | -0.497 (inactive) | -2.5e-05 (inactive) | 0.00664 (inactive) | 8.7% (inactive) | 9.85% (inactive)
Cc1cc(C)n2nc(SCC(=O)N(C)c3ccccc3)nc2n1 | 370 | -5.3% (inactive) | -25.2% (inactive) | 115 | -24.2% (inactive) | 103 | -0.462 (inactive) | -4.2e-05 (inactive) | 0.0068 (inactive) | 5.25% (inactive) | 24.1% (inactive)
CCOC(=O)c1ccccc1NC(=O)c1c(O)c2ccccc2n(CC)c1=O | 649 | -12.8% (inactive) | -35.3% (inactive) | 101 | 20.2% (inactive) | 120 | -0.489 (inactive) | -0.000195 (inactive) | 0.00747 (inactive) | -2.85% (inactive) | 9.26% (inactive)
O=C(CSc1nnc(-c2ccccc2)o1)N1CCc2ccccc2C1 | 400 | -4.2% (inactive) | 2.7% (inactive) | 101 | -104% (inactive) | 121 | -0.382 (inactive) | -6.2e-05 (inactive) | 0.00577 (inactive) | 7.64% (inactive) | 22.9% (inactive)
CC1CC(C)CN(CC(=O)Nc2ccc(S(N)(=O)=O)cc2)C1 (stereo not drawn) | 368 | 1.4% (inactive) | -27.5% (inactive) | 113 | 30.9% (inactive) | 96.7 | -0.517 (inactive) | -3e-05 (inactive) | 0.00537 (inactive) | 7.84% (inactive) | 12.5% (inactive)
O=C(CCn1c(=O)c2ccccc2n(CC(=O)NCCC2=CCCCC2)c1=O)NCc1ccco1 | 596 | -10.9% (inactive) | 25.7% (inactive) | 102 | -9.8% (inactive) | 82 | -0.558 (inactive) | -3e-05 (inactive) | 0.00599 (inactive) | -4.87% (inactive) | 10.3% (inactive)
O=C(NCc1ccc2c(c1)OCO2)C1CCCN(S(=O)(=O)c2cccc3cccnc23)C1 (stereo not drawn) | 741 | -8% (inactive) | 20.4% (inactive) | 125 | -40.6% (inactive) | 104 | -0.527 (inactive) | -6.1e-05 (inactive) | 0.00698 (inactive) | 15.2% (inactive) | 40.4% (inactive)
COc1nc(Oc2ccc(=O)n(C)n2)nc(N(C)C)n1 | 420 | 1% (inactive) | -5.2% (inactive) | 116 | -52.1% (inactive) | 110 | -0.357 (inactive) | -1.9e-05 (inactive) | 0.00579 (inactive) | 6.15% (inactive) | 12% (inactive)
Cc1nc2nc(-c3cccnc3)nn2c(C)c1Cl | 689 | -13.8% (inactive) | -5.4% (inactive) | 81.3 | -32.8% (inactive) | 107 | -0.333 (inactive) | -3.7e-05 (inactive) | 0.00559 (inactive) | -17.9% (inactive) | -15.3% (inactive)
COc1ccc(-c2nnc(SC(C)C(=O)Nc3nccs3)n2-c2ccccc2)cc1OC (stereo not drawn) | 548 | -8% (inactive) | 2.8% (inactive) | 82.2 | -36.4% (inactive) | 93.8 | -0.496 (inactive) | 2.4e-05 (inactive) | 0.0047 (inactive) | -14.8% (inactive) | -2.92% (inactive)
CCOc1cccc(-c2nnc3n2N=C(c2cc(OC)ccc2OC)CS3)c1 | 404 | 15.8% (inactive) | -30.5% (inactive) | 10.2 | -56.6% (inactive) | 111 | -0.376 (inactive) | -2.7e-06 (inactive) | 0.00667 (inactive) | 19.6% (inactive) | 56.7% (active)
Cc1c(C(=O)Nc2nnc(C(F)(F)F)s2)oc2ccccc12 | 778 | -8.8% (inactive) | -7.7% (inactive) | 121 | -57.7% (inactive) | 108 | -0.419 (inactive) | 2.3e-05 (inactive) | 0.00814 (inactive) | -13.9% (inactive) | -95.9% (inactive)
CC1Cc2ccccc2N1Cc1cc(=O)n2ccsc2n1 (stereo not drawn) | 453 | -5.7% (inactive) | -2.2% (inactive) | 96.8 | -157% (inactive) | 121 | -0.581 (inactive) | -2e-05 (inactive) | 0.00674 (inactive) | 1.61% (inactive) | 20.7% (inactive)
CCOc1ccc(OCC)c(NC(=O)CN2CCN(C(=O)c3ccco3)CC2)c1 | 554 | -19.4% (inactive) | -12.3% (inactive) | 122 | -77.5% (inactive) | 102 | -0.546 (inactive) | 1.9e-05 (inactive) | 0.00515 (inactive) | -15.6% (inactive) | -16.4% (inactive)
Clc1ccc(OCCCn2cncn2)cc1Cl | 432 | 3.4% (inactive) | 21.2% (inactive) | 99.2 | 7.8% (inactive) | 94.7 | -0.523 (inactive) | 5.3e-06 (inactive) | 0.00702 (inactive) | 10.6% (inactive) | -19.6% (inactive)
O=C(NCCCn1ccnc1)c1csc2ccccc12 | 337 | 4.7% (inactive) | -23.2% (inactive) | 99.4 | -7.7% (inactive) | 113 | -0.414 (inactive) | -3.7e-05 (inactive) | 0.00227 (inactive) | 10.2% (inactive) | 27.4% (inactive)
C#CCSc1nnc(-c2ccccc2)c(=O)[nH]1 | 903 | -8.2% (inactive) | 0.6% (inactive) | 127 | -57.3% (inactive) | 109 | -0.505 (inactive) | -4.9e-05 (inactive) | 0.00603 (inactive) | -0.0999% (inactive) | -4.88% (inactive)
N#CC1=C(N)OC2=C(CCC/C2=C/c2ccoc2)C1c1ccoc1 (stereo not drawn) | 413 | -5.2% (inactive) | -17.9% (inactive) | 113 | -137% (inactive) | 115 | -0.313 (inactive) | -5.7e-05 (inactive) | 0.00619 (inactive) | -7.37% (inactive) | -9.08% (inactive)
